# Source: PubChem (National Center for Advancing Translational Sciences (NCATS))
# TSHR antag: Antagonists of the Thyroid Stimulating Hormone Receptor: HTS campaign; Thyrotropin receptor (Homo sapiens), P16473; TSHR-expressing cells, TSH-stimulated cAMP HTRF, 2 h; active compounds read low; activity change, negative = inhibition, % at 11.5 µM; hit rate 0.2% among 330,000;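 active means activity change below a set negative limit, meaning inhibition stronger than a set level, cut at about -70% in these data; inconclusive means activity change between two set negative limits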; further: on the % scale 0 is the no-effect control and ±100 the full control effect
# Target sequence (P16473 whole entry, looked up): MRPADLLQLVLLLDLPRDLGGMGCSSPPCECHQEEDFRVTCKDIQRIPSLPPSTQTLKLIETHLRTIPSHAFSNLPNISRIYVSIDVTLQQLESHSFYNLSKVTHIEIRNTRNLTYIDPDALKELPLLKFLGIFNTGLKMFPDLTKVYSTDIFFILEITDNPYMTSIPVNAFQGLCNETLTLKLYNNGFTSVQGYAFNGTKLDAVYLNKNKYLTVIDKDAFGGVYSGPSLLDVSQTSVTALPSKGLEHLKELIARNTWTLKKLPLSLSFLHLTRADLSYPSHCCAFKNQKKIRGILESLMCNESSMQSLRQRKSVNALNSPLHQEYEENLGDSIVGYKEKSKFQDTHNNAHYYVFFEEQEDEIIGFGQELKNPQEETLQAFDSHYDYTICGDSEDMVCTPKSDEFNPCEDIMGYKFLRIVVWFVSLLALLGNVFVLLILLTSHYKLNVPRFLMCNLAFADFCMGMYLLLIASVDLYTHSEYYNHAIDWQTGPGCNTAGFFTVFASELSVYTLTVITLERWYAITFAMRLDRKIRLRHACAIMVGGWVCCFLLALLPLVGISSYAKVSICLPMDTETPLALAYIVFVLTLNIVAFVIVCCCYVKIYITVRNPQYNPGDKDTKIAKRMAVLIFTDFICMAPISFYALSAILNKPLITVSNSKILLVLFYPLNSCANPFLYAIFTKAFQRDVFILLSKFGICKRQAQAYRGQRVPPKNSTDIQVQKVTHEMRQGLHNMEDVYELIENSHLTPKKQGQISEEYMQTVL
#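 Read-out is FRET at 665 nm (cryptate excitation 337 nm) from a cryptate-tagged anti-cAMP antibody, competed by cell cAMP against cAMP-d2. Compounds are tested on freshly harvested TSHR cells challenged with 4nM TSH (EC80) for 2 hours at 37 deg C.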
# PLK1 PBD block: qHTS for Inhibitors of PLK1-PDB (polo-like kinase 1 - polo-box domain): Primary Screen. Serine/threonine-protein kinase PLK1 (Homo sapiens), P53350. Plk1 PBD binding of FITC phosphopeptide, fluorescence polarization. Potency, µM, for inactives: max response, negative = inhibition, most hits filed as inhibitors. hit rate 2.8% among 360,000; further: potency means the concentration at half of the fitted maximal effect; series mostly up to about 57 µM; on the % scale 0 is the no-effect control and ±100 the full control effect; nearly all actives have a fitted effect of over 65% in size
# uPA generation: qHTS for Inhibitors of Cell Surface uPA Generation | hit rate 0.31% among 330,000 | AID 540303, 2011 | cell surface uPA generation assay, qHTS | Potency, µM (doses to about 38.3 µM), for inactives: at the top dose activity change, negative = inhibition, usual class: inhibitors; active means well fitted inhibition curve with a large enough effect; inconclusive means small, poorly fitted or top-dose-only effect; inactive means no such curve, though single readings can be large or run the other way; tested in mouse RAW 264.7 cells; further: potency means the concentration at half of the fitted maximal effect; on the % scale 0 is the no-effect control and ±100 the full control effect; nearly all actives have a fitted effect of over 55% in size
# VDR inh: Inhibitors of the vitamin D receptor (VDR): qHTS | Vitamin D3 receptor (Homo sapiens), P11473 | VDR-SRC2-3 peptide fluorescence polarization, 2 h | Potency, µM, inactives show max response, negative = inhibition, most hits filed as inhibitors | hit rate 0.93% among 400,000 | AID 504847, 2011; further: potency means the concentration at half of the fitted maximal effect; on the % scale 0 is the no-effect control and ±100 the full control effect
#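 After 23 nl compound addition and a short centrifugation, plates sat for 2 hours at ambient temperature; polarization of fluorescence then indicated loss of VDR binding to peptide SRC2-3.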
# PTAP TSG101 blk: qHTS Assay for Iinhibitors of HIV-1 Budding by Blocking the Interaction of PTAP/TSG101. Tumor susceptibility gene 101 protein (Homo sapiens), Q99816. Fluorescence polarization, FITC-PTAP peptide / Tsg101 binding. Potency, µM (titrated, usually from 115 µM), inactives show at the top dose activity change, negative = inhibition, hits mostly inhibitors. 340,000 tested, under 10 active. AID 493005, 2010; active means well fitted inhibition curve with a large enough effect in the main read-out, with a control signal flat, not every such curve was filed as active; inconclusive means small, poorly fitted or top-dose-only effect, or effect the other way, or a change in a side signal; inactive means no such curve, though single readings can be large or run the other way; further: potency means the concentration at half of the fitted maximal effect; % of control where 0% means no effect
#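 Tsg101 binding domain (10 uM final) was mixed with compound and a FITC-labeled PTAP peptide (50 nM final) in HEPES pH 7.5 buffer with NaCl, Tween 20, EDTA and TCEP; fluorescence polarization was read after 20 min at r.t.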
# * = called active by the depositor; ? = inconclusive; / = no result given; ! = repeats disagree. In the library only some 3.1% were active in any assay of this set; here they are far more common. Unless noted, the call rests on the fitted dose curve; in most records, active means well fitted curve in the direction sought with a large enough effect; inconclusive means small, poorly fitted or top-dose-only effect, or another doubt; inactive means no such curve, though single readings can be large; an effect the other way counts as inactive or inconclusive.
SMILES,TSHR antag,PLK1 PBD block,uPA generation,VDR inh,PTAP TSG101 blk
Cc1ccc(OCC(=O)Nc2sc3c(c2C(N)=O)CCCC3)c(C(C)(C)C)c1,/,/,/,6%,/
CC1(N2CCOCC2)CC2(O)C(=[N+]1[O-])CCc1c2no[n+]1[O-] (centres undefined),-3,6µM*,-1%,-4%,-5%
CCS(=O)(=O)C1=NN2C(=N)/C(=C\c3ccc(OS(=O)(=O)c4ccccc4)cc3)C(=O)N=C2S1,4,21µM*,-3%,50µM*,-16%
Cn1c(=O)n(-c2cccc(Cl)c2)c(=O)c2sc3ccccc3c21,/,/,/,-15%,/
Cc1cc(C)nc(SCC(=O)OCC(=O)N(C)c2c(N)n(Cc3ccccc3)c(=O)[nH]c2=O)n1,6,-1%,12%,18%,-1%
COc1cc(C2NC(=O)C(C#N)=C(S)N2c2ccccc2)ccc1OC(C)C (centres undefined),11,-23%,0%,35µM*,-7%
CNc1ccc(-c2nc3ccccc3s2)cc1,/,/,/,11µM*,/
CCOC(=O)C(C)Sc1nc2c(c(=O)[nH]c(=O)n2C)n1C/C=C(/C)Cl (centres undefined),-4,12µM*,-10%,?,-13%
O=c1c2cccc(Cl)c2nc2n1Cc1ccccc1-2,-5,2.7µM*,-3%,79µM*,0%
CNC[C@H](O)c1ccc(O)c(O)c1,-17,-4%,?,32µM*!,-4%
Cc1ccc(-c2nn3c(C)nnc3c3ccccc23)cc1S(=O)(=O)NCC(C)O (centres undefined),/,/,/,13%,/
Cc1ccc(-c2cc(-c3ccccc3)no2)cc1,-18,-1%,?,-5%,/
COc1cc(OC)c(OC)cc1/C=C1/C(=O)N=C(N)N1C,-3,21µM*,7%,?,-5%
O=C(OCn1ncc(Br)c(Br)c1=O)c1ccc(F)cc1,-47,9.5µM*,-9%,25µM*,-15%
CC(=O)c1ccc(-n2nncc2C(C)(C)C)cc1,5,-5%,-12%,2%,-8%
COc1ccccc1C(=O)NCCC(=O)NCc1cccnc1,3,-4%,2%,0%,-6%
CN(Cc1ccccc1)C(=O)COC(=O)c1cncc(Br)c1,-2,-5%,10%,-2%,0%
CCS(=O)(=O)Nc1ccc(C(=O)CC2(O)C(=O)Nc3ccc(Br)cc32)cc1 (centres undefined),-12,21µM*,3%,-14%,-6%
CC(C(=O)N(C)C1CCS(=O)(=O)C1)N1C(=O)/C(=C/c2ccc(F)cc2)SC1=S (centres undefined),-12,?,?,79µM*,-2%
c1ccc(-c2nnc(-c3ccccc3)nn2)cc1,-7,4%,0%,18%,-3%
Cc1ccccc1OCCOc1ccccc1C=C(C#N)C#N,-10,/,/,/,/
O=c1nc(/C=C/c2ccccc2C(F)(F)F)cc(C(F)(F)F)[nH]1,?,-20%,-69%,32µM*,-3%
Nc1c(S(=O)(=O)O)cc(Nc2ccc(Nc3nc(Cl)nc(Nc4ccc(S(=O)(=O)O)cc4)n3)c(S(=O)(=O)O)c2)c2c1C(=O)c1ccccc1C2=O,-30,/,/,?,/
Oc1cccc(CN2CCOCC2)c1O,/,0%,-2%,?,0%
COc1ccc(C(C(=O)Nc2ccc(C(C)C)cc2)N(C)C(=O)c2ccc(=O)[nH]c2)cc1 (centres undefined),-10,27µM*,4%,6%,-6%
SMILES,TSHR antag,PLK1 PBD block,uPA generation,VDR inh,PTAP TSG101 blk
CC1CCN(c2cc3c(cc2F)c(=O)c(S(=O)(=O)c2ccc(Cl)cc2)cn3C)CC1,/,/,/,6%,/
O=S(=O)(NCCc1ccc(F)cc1)c1ccc(F)cc1Br,-18,?,5%,-16%,-1%
COc1ccc(S(=O)(=O)NC2CC2)cc1C(=O)N1CCOCC1,5,7.5µM*,-3%,?,-2%
O=c1c(C(c2ccc(F)cc2)c2c(O)nc3n(c2=O)CCS3)c(O)nc2n1CCS2,7,19µM*,-1%,?,-2%
COc1ccc(C(=O)CCN2CCCCCC2)cc1,-2,16µM*,/,28µM*,-9%
O=C(C#Cc1ccccc1)c1ccccc1,/,3µM*,/,/,/
CCn1nc(NC(=O)c2ccncc2)c2cc3cc(C)ccc3nc21,-6,3.8µM*,-5%,-18%,-4%
Cc1ccc2c(c1)-c1c(cnn1CC(=O)N1CCN(c3ccccc3F)CC1)CO2,/,/,/,4%,/
N#CC(C#N)=C1C=CC=CN1/C(=C\c1ccco1)C(=O)c1ccc(Cl)cc1,-84*,12µM*,-6%,8.9µM*,-10%
O=C1C=CC2(O[C@H](c3ccccc3)[C@@H](c3ccccc3)O2)[C@H](Sc2ccccc2O)C1,/,2.4µM*,12%,10µM*,1%
CC1CCCC(C)N1/N=C/c1ccccc1Br (centres undefined),-1,-6%,-5%,-19%,0%
COC1=C(Br)C(=O)c2ncccc2C1=O,/,1.9µM*,-10%,3.5µM*,-2%
CCCCNC1C(CC)C(CCC)C(C#N)(C#N)C1(C#N)C#N (centres undefined),3,-4%,-13%,45µM*,0%
COc1ccc2cc(Br)ccc2c1CC(=O)N(C)C,0,-3%,-12%,0%,1%
Fc1ccccc1Cn1c(-c2ccccc2)nc2ccccc21,/,/,/,7%,/
COc1ccc(OCC(=O)N/N=C/c2ccc(OC)c(OC)c2C(=O)O)cc1,-2,2%,4%,-8%,-5%
O=C(C=Cc1ccccc1)c1cccs1,/,-16%,-8%,56µM*,-1%
NS(=O)(=O)c1ccc(CCNC(=O)c2ccc3nc(Cc4ccccc4)oc3c2)cc1,/,/,/,19%,/
O=C(CCc1ccccc1)OCCN1CCOCC1,2,0%,2%,13%,1%
c1ccc(CNc2nc3ccccc3[nH]2)cc1,-1,2%,?,7%,-1%
CC(C)C[C@@H](CN1CCCC1CN1C(=S)NC[C@@H]1Cc1ccc(O)cc1)N1C[C@H](Cc2ccc(O)cc2)N(CC2CCCCC2)C1=S (some centres undefined),/,19µM*,?,-22%,3%
COc1ccccc1N1CCN(C(=O)c2ccc3c(Cl)c4c(nc3c2)CCCC4)CC1,2,-8%,4.5µM*,-1%,-3%
Oc1ccc(-c2csc(Nc3ccccn3)n2)cc1O,-24,?,4µM*,-15%,-5%
CCc1ccccc1NC(=O)c1sc2nc(C)cc(C)c2c1N,5,24µM*,-9%,?,-10%
CCOc1ccc(Cn2c(CNS(=O)(=O)c3ccc(CC)cc3)nc3cccnc32)cc1,/,/,/,-4%,/
